In PubChem BioAssay (NCI):
This is part of a sample that, as a whole, favours compounds with a hit. Of some 79,000 tested, about 15% had one in any assay. A number with no mark means an inactive call. The source made the active and inactive calls. Cut-off read from the data, not from the text of the source: active = growth inhibition above about 70%; inactive = the rest.

Tests used:
[1] = NCI Yeast Anticancer Drug Screen. Data for the rad50 strain (AID 155);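 note: 0% = growth of vehicle-only cultures of the same strain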; settings: S. cerevisiae rad50 strain growth inhibition; at 50.0 µM; hits give high values
Outline: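 Compounds were tested on a yeast strain with an engineered DNA damage repair alteration; the reported value is growth inhibition normalised to vehicle treatment.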

[2] = NCI Yeast Anticancer Drug Screen. Data for the mec2-1 strain (AID 157); settings: S. cerevisiae mec2-1 strain, at 50.0 µM, hits give high values
Outline: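 Cells of the genetically defined mec2-1 yeast strain are incubated with test compound. Inhibition of growth is calculated against vehicle-treated controls.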

[3] = NCI Yeast Anticancer Drug Screen. Data for the sgs1 mgt1 strain (AID 161);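 note: 0% = growth of cultures given vehicle only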; settings: S. cerevisiae sgs1 mgt1 strain, at 50.0 µM, hits give high values
Outline: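 Test agents were incubated with a DNA-repair-mutant yeast strain. Growth was then read and compared against vehicle-treated controls.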

[4] = NCI Yeast Anticancer Drug Screen. Data for the cln2 rad14 strain (AID 165);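 note: 0% = growth equal to vehicle treated cultures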; settings: S. cerevisiae cln2 rad14 strain, at 50.0 µM, hits give high values
Outline: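 The screen exposed genetically defined yeast (cln2 rad14) to test compounds and scored growth inhibition relative to vehicle-treated controls.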

[5] = NCI Yeast Anticancer Drug Screen. Data for the bub3 strain (AID 167); settings: S. cerevisiae bub3 mutant strain, at 50.0 µM, hits give high values
Outline: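 Growth of a checkpoint-deficient yeast mutant is measured after compound exposure. Values represent inhibition relative to vehicle.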

[6] = NCI Yeast Anticancer Drug Screen. Data for the mlh1 rad18 strain (AID 175); settings: S. cerevisiae mlh1 rad18 strain growth inhibition; at 50.0 µM; hits give high values
Outline: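 Compound-treated yeast growth, normalised to vehicle controls. Strain bears defined DNA repair mutations.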

## O=C(NCCN1CCCCC1)c1cccc(I)c1
[1]
  growth inhibition: 2.45%
[2]
  growth inhibition: -4.85%
[3]
  growth inhibition: 15.5%
[4]
  growth inhibition: 28.3%
[5]
  growth inhibition: 8.15%
[6]
  growth inhibition: 16%

## CC(=O)C1CCCCCCC1=O (centres undefined)
[1]
  growth inhibition: 16.1%
[2]
  growth inhibition: -5.35%
[3]
  growth inhibition: 4.9%
[4]
  growth inhibition: -15.8%
[5]
  growth inhibition: -11.8%
[6]
  growth inhibition: 16.1%

## O=C1CCCCCN1
[1]
  growth inhibition: 18.5%
[2]
  growth inhibition: 1.55%
[3]
  growth inhibition: -9.95%
[4]
  growth inhibition: -11.3%
[5]
  growth inhibition: -5.1%
[6]
  growth inhibition: 18.1%

## CCc1cc2c(c3c1CCCC3=O)CC1(Cc3ccc(C(=O)OC)cc3C1)C2 (centres undefined)
[1]
  growth inhibition: -8.05%
[2]
  growth inhibition: -28.9%
[3]
  growth inhibition: -7.6%
[4]
  growth inhibition: -20.6%
[5]
  growth inhibition: -8.95%
[6]
  growth inhibition: -39.7%

## O=C(NNC1=NCCCN1)c1ccco1
[1]
  growth inhibition: 2.1%
[2]
  growth inhibition: -0.75%
[3]
  growth inhibition: 9.25%
[4]
  growth inhibition: -22.2%
[5]
  growth inhibition: 7.5%
[6]
  growth inhibition: -3.85%

## OCC(O)C(OC1OC(CO)C(O)C(O)C1O)c1nn(-c2ccc(F)cc2)c2nc3cc(Cl)c(Cl)cc3cc12 (centres undefined)
[1]
  growth inhibition: 13.6%
[2]
  growth inhibition: -10.1%
[3]
  growth inhibition: -26.8%
[4]
  growth inhibition: 29.9%
[5]
  growth inhibition: 6.45%
[6]
  growth inhibition: -1.55%

## CCNC(=O)CCP(=O)(CCC(=O)NCC)CCC(=O)NCC
[1]
  growth inhibition: 7.25%
[2]
  growth inhibition: -3.05%
[3]
  growth inhibition: 3.9%
[4]
  growth inhibition: -4.35%
[5]
  growth inhibition: -6.7%
[6]
  growth inhibition: 6%

## CC(=O)NC(Cc1ccccc1)c1ccccc1 (centres undefined)
[1]
  growth inhibition: 17.1%
[2]
  growth inhibition: -8.2%
[3]
  growth inhibition: 11.1%
[4]
  growth inhibition: 12.8%
[5]
  growth inhibition: 21.6%
[6]
  growth inhibition: 10.8%

## CCOC(=O)NN(C(=O)OCC)C(C(C)=O)c1ccccc1 (centres undefined)
[1]
  growth inhibition: 3.95%
[2]
  growth inhibition: -3.35%
[3]
  growth inhibition: -10.8%
[4]
  growth inhibition: -9.35%
[5]
  growth inhibition: -0.7%
[6]
  growth inhibition: 17.3%

## CCCc1c(O)c2ccccc2[nH]c1=O
[1]
  growth inhibition: 11.3%
[2]
  growth inhibition: 11.7%
[3]
  growth inhibition: -37.8%
[4]
  growth inhibition: 14.7%
[5]
  growth inhibition: 15.8%
[6]
  growth inhibition: -8.3%

## OCCNc1ncnc2nc[nH]c12
[1]
  growth inhibition: -17.9%
[2]
  growth inhibition: -3.5%
[3]
  growth inhibition: -12.5%
[4]
  growth inhibition: 65.5%
[5]
  growth inhibition: -46.5%
[6]
  growth inhibition: 2.5%

## O=[N+]([O-])c1ccc2[nH]ccc2c1
[1]
  growth inhibition: 8.75%
[2]
  growth inhibition: -4.25%
[3]
  growth inhibition: -2.7%
[4]
  growth inhibition: 10.7%
[5]
  growth inhibition: 3.6%
[6]
  growth inhibition: 7.5%

## COC(=O)N1CC2CC=CC(C2)c2ccccc21 (centres undefined)
[1]
  growth inhibition: -13.9%
[2]
  growth inhibition: -37.5%
[3]
  growth inhibition: -1.35%
[4]
  growth inhibition: 5.15%
[5]
  growth inhibition: 16.1%
[6]
  growth inhibition: -9.4%

## CCCNC(=S)N/N=C/c1cccc(C)n1
[1]
  growth inhibition: -23.3%
[2]
  growth inhibition: -26.1%
[3]
  growth inhibition: 2.15%
[4]
  growth inhibition: 15.2%
[5]
  growth inhibition: 24.2%
[6]
  growth inhibition: -12%

## CC(O)C(O)C(O)CO (centres undefined)
[1]
  growth inhibition: 6.1%
[2]
  growth inhibition: 18.4%
[3]
  growth inhibition: -3.85%
[4]
  growth inhibition: 19.8%
[5]
  growth inhibition: 24.4%
[6]
  growth inhibition: 8.95%

## NC(=O)c1nsc(-c2ccc([N+](=O)[O-])cc2)c1N
[1]
  growth inhibition: -10.8%
[2]
  growth inhibition: 0.9%
[3]
  growth inhibition: -1.8%
[4]
  growth inhibition: 30.6%
[5]
  growth inhibition: -17.8%
[6]
  growth inhibition: -3.7%

## CCOC(=O)CSc1nc(-c2ccc(Cl)cc2)c(C#N)c(=O)[nH]1
[1]
  growth inhibition: 5.9%
[2]
  growth inhibition: -0.45%
[3]
  growth inhibition: 2%
[4]
  growth inhibition: 27.1%
[5]
  growth inhibition: 8.85%
[6]
  growth inhibition: -79%

## CC1OC(C)(Cc2ccccc2)OC1C (centres undefined)
[1]
  growth inhibition: 3.95%
[2]
  growth inhibition: -13.9%
[3]
  growth inhibition: -9.2%
[4]
  growth inhibition: -59%
[5]
  growth inhibition: -7.1%
[6]
  growth inhibition: -8.95%

## Cc1ccc(Nc2nnc(-c3ccc4c(c3)OCO4)o2)c(C)c1
[1]
  growth inhibition: 22.8%
[2]
  growth inhibition: 1.6%
[3]
  growth inhibition: -4.4%
[4]
  growth inhibition: -2.15%
[5]
  growth inhibition: -4%
[6]
  growth inhibition: 14.8%

## C(=C/c1ccccc1)/C=N/N1CCN(/N=C/C=C/c2ccccc2)CC1
[1]
  growth inhibition: -1.4%
[2]
  growth inhibition: 20.6%
[3]
  growth inhibition: 14.8%
[4]
  growth inhibition: -7.1%
[5]
  growth inhibition: 18.5%
[6]
  growth inhibition: -7.05%

## CCCOC(=O)CCBr
[1]
  growth inhibition: -2.55%
[2]
  growth inhibition: 10.1%
[3]
  growth inhibition: -13.9%
[4]
  growth inhibition: -57%
[5]
  growth inhibition: -22.9%
[6]
  growth inhibition: -8.1%

## COc1ccc2c(c1)N1CCc3cc(OC)c(OC)cc3C1C2 (centres undefined)
[1]
  growth inhibition: 15.8%
[2]
  growth inhibition: -5.15%
[3]
  growth inhibition: 25.2%
[4]
  growth inhibition: 9.5%
[5]
  growth inhibition: 25%
[6]
  growth inhibition: 34.4%

## CSc1nc(NC2OCC(O)C(O)C2O)cc(=O)[nH]1 (centres undefined)
[1]
  growth inhibition: 7.75%
[2]
  growth inhibition: -0.95%
[3]
  growth inhibition: 10.8%
[4]
  growth inhibition: -2.25%
[5]
  growth inhibition: -13.8%
[6]
  growth inhibition: 1.3%

## O=S(=O)(c1ccccc1)C1C2CCC(O2)C1S(=O)(=O)c1ccccc1 (centres undefined)
[1]
  growth inhibition: 19.4%
[2]
  growth inhibition: 7.8%
[3]
  growth inhibition: 15.7%
[4]
  growth inhibition: 30.9%
[5]
  growth inhibition: 29.6%
[6]
  growth inhibition: 10.1%

## CN(C)n1c(O)c(N=O)sc1=S
[1]
  growth inhibition: -30.9%
[2]
  growth inhibition: -6.25%
[3]
  growth inhibition: -7.65%
[4]
  growth inhibition: -25.7%
[5]
  growth inhibition: -10.1%
[6]
  growth inhibition: 5.55%

## O=NN(Cc1ccc(Cl)cc1)NC1=NCCN1
[1]
  growth inhibition: 5.55%
[2]
  growth inhibition: 14.3%
[3]
  growth inhibition: 3.75%
[4]
  growth inhibition: -3.65%
[5]
  growth inhibition: 15.2%
[6]
  growth inhibition: 29.6%

## O=C(Cc1nc2ccccc2[nH]c1=O)c1cccnc1
[1]
  growth inhibition: -0.5%
[2]
  growth inhibition: 8.25%
[3]
  growth inhibition: 13.2%
[4]
  growth inhibition: 1.55%
[5]
  growth inhibition: -4.75%
[6]
  growth inhibition: 16.3%

## NC(=O)SCC(=O)Nc1ccc2cccc3c2c1CC3
[1]
  growth inhibition: 66.2%
[2]
  growth inhibition: 60.3%
[3]
  growth inhibition: 80% (active)
[4]
  growth inhibition: 61.6%
[5]
  growth inhibition: 74.3% (active)
[6]
  growth inhibition: 85.2% (active)

## COC(=Nc1cccc2ccccc12)Nc1cccc2ccccc12
[1]
  growth inhibition: 1.95%
[2]
  growth inhibition: -3.5%
[3]
  growth inhibition: -4.35%
[4]
  growth inhibition: 7.95%
[5]
  growth inhibition: -2.3%
[6]
  growth inhibition: -2%

## CC1=CC(C)(C)NC(=S)N1c1ccccc1O
[1]
  growth inhibition: -0.95%
[2]
  growth inhibition: 25.6%
[3]
  growth inhibition: 15.3%
[4]
  growth inhibition: -16.4%
[5]
  growth inhibition: 41.8%
[6]
  growth inhibition: 41%

## CC1=C(O)c2ccccc2C(=O)C1=O
[1]
  growth inhibition: 25.4%
[2]
  growth inhibition: 16.8%
[3]
  growth inhibition: 40.3%
[4]
  growth inhibition: 36.2%
[5]
  growth inhibition: 12.8%
[6]
  growth inhibition: 23.8%

## O=C(c1ccccc1)C1C(C(=O)c2ccccc2)C(c2ccccc2)N(c2ccccc2)C1c1ccccc1 (centres undefined)
[1]
  growth inhibition: 27.4%
[2]
  growth inhibition: 17.8%
[3]
  growth inhibition: -27.1%
[4]
  growth inhibition: 18.9%
[5]
  growth inhibition: -12.2%
[6]
  growth inhibition: -75.2%

## N#CC(C#N)=Cn1c(=S)[nH]c2ccc([N+](=O)[O-])cc21
[1]
  growth inhibition: -13.4%
[2]
  growth inhibition: -19.6%
[3]
  growth inhibition: 2.75%
[4]
  growth inhibition: 20.8%
[5]
  growth inhibition: -9%
[6]
  growth inhibition: -4.55%

## C1=CCC(C(Nc2nncs2)Nc2nncs2)CC1 (centres undefined)
[1]
  growth inhibition: 6.25%
[2]
  growth inhibition: 3.95%
[3]
  growth inhibition: 19.6%
[4]
  growth inhibition: 7.05%
[5]
  growth inhibition: -24.9%
[6]
  growth inhibition: 9.25%

## CC(=O)c1ccccc1C(C)c1ccc(C)c2ccccc12 (centres undefined)
[1]
  growth inhibition: -1.65%
[2]
  growth inhibition: 12.4%
[3]
  growth inhibition: 6.75%
[4]
  growth inhibition: -11.8%
[5]
  growth inhibition: 2.95%
[6]
  growth inhibition: 2.3%

## C=C(CN(C)C)C(=O)c1ccc(OC)cc1
[1]
  growth inhibition: 7.75%
[2]
  growth inhibition: 19%
[3]
  growth inhibition: -3.75%
[4]
  growth inhibition: 17.5%
[5]
  growth inhibition: 2%
[6]
  growth inhibition: 27.2%

## N=C(N)C1CC1
[1]
  growth inhibition: -6.75%
[2]
  growth inhibition: -9.5%
[3]
  growth inhibition: -8.9%
[4]
  growth inhibition: 12.8%
[5]
  growth inhibition: 2.4%
[6]
  growth inhibition: -13.2%

## CCNC(CC1CCCCC1)C(=O)O (centres undefined)
[1]
  growth inhibition: -6.15%
[2]
  growth inhibition: 7.5%
[3]
  growth inhibition: -1.8%
[4]
  growth inhibition: 14.2%
[5]
  growth inhibition: 13.2%
[6]
  growth inhibition: 6.35%

## BrC1=CCC23CC=C(Br)[C@H]4CC2(COC3)C[C@@H]1O4 (some centres undefined)
[1]
  growth inhibition: 25.2%
[2]
  growth inhibition: -0.55%
[3]
  growth inhibition: 0.6%
[4]
  growth inhibition: -0.05%
[5]
  growth inhibition: -19.4%
[6]
  growth inhibition: -9.75%
